Reference: PubChem BioAssay (EPA / NIEHS)
More than one record can exist for a structure, and the calls need not agree. Active and inactive are the calls of the source. How the source made its calls: active means hit-call score of the fitted dose curve at least 0.9, where 1 is the maximum; inactive means score below 0.9.

read-out: Vascular endothelial growth factor receptor 2 (Homo sapiens) (UniProt P35968); assay: BSK_4H_VEGFRII: BioMAP Diversity Plus: 4H Assay for Vascular endothelial growth factor receptor 2 (VEGFR2) Biomarker Activity (AID 2283031); conditions: primary human endothelial cells (HUVEC); actives raise or lower the signal
Experimental: BSK_4H is a cell-based, multiplexed-readout assay that uses umbilical vein endothelium, a human vascular primary cell, with measurements taken at 24 hours after chemical dosing in a 96-well plate.BSK_4H_VEGFRII is an assay component measured in the BSK_4H assay. It measures VEGFRII antibody related to regulation of gene expression using ELISA technology.Data from the assay component BSK_4H_VEGFRII was analyzed into 1 assay endpoint. This assay endpoint, BSK_4H_VEGFRII, was analyzed with bidirectional fitting relative to DMSO as the negative control and baseline of activity. Using a type of binding reporter, gain or loss-of-signal activity can be used to understand changes in the signaling as they relate to the gene KDR. Furthermore, this assay endpoint can be referred to as a primary readout, because this assay has produced multiple assay endpoints where this one serves a signaling function. To generalize the intended target to other relatable targets, this assay endpoint is annotated to the kinase intended target family, where the subfamily is receptor tyrosine kinase.
The levels of cell surface (or secreted, indicated by the prefix "s") biomarker endpoints were measured by ELISA. Overt cytotoxicity to cells in confluent adherent cultures (all systems other than the BT system) was assessed by measuring total protein levels using sulforhodamine B (SRB) staining in parallel cultures at the time of biomarker measurements, indicated as SRB endpoints. For proliferation assays for adherent cell types, individual cell types are cultured at sub-confluence and relative cell numbers quantified by SRB staining at time points optimized for each system (48 h: 3C and CASM3C systems; 72 h: BT and HDF3CGF systems; 96 h: SAg system). SRB was performed by staining cells with 0.1% SRB after fixation with 10% TCA and reading wells at 560 nm.Viability and proliferation of PBMC (T cells) was quantified by Alamar Blue reduction for the SAg and BT systems. For PBMC viability (referred to as PBMC Cytotoxicity within the assay endpoint names), cells were plated (75,000/well in a 96-well plate) and then chemical samples added for 1 h before addition of activators, SEB and TSST-1 (20 ng/mL final concentration each). Cells were incubated for 90 h. Then, Alamar Blue (20 uL/well) (Invitrogen, Cat DAL1100) was added for 6 h, and the plates were read with a fluorescence microplate reader at 546/580 nm (excitation/emission). For PBMC proliferation, cells were plated and activated as above but incubated for only 16 h prior to addition of Alamar Blue. Plates were read after 6 h.

Row | Structure (SMILES) | outcome | AC50
1 | CC(=O)CCC=C(C)CCC=C(C)C | inactive | –
2 | C=CC(=O)OCC(CO)(COC(=O)C=C)COC(=O)C=C | – | 0.661 µM (active)
3 | CCOC(=O)CCCCCCCCC(=O)OCC | inactive | –
4 | CC(=O)c1ccc(C)cc1 | inactive | 1.45 µM (active)
5 | CCCO[Si](OCCC)(OCCC)OCCC | inactive | –
6 | CCCCCCCC1CCCC1=O (stereo not given) | inactive | –
7 | CC/C(=C(\c1ccccc1)c1ccc(OCCN(C)C)cc1)c1ccccc1 | inactive | 4.71 µM (active)
8 | CCCCCCCCCCCCS | inactive | –
9 | c1ccc(Sc2ccccc2)cc1 | inactive | –
10 | O=S1(=O)CC(Cl)(Cl)C(Cl)(Cl)C1 | inactive | –
11 | OCCN1CCOCC1 | inactive | –
12 | COC(=O)c1ccc(C(=O)OC)cc1 | inactive | –
13 | C=C1CC/C=C(\C)CC[C@@H]2[C@@H]1CC2(C)C | – | 29.1 µM (active)
14 | CC(=O)OCC=C(C)CCC=C(C)CCC=C(C)C | inactive | –
15 | CC(C)(C)c1cccc(O)c1 | inactive | –
16 | COc1ccccc1NC(=O)CC(C)=O | inactive | –
17 | O=C1OC2(c3ccc(O)cc3Oc3cc(O)ccc32)c2ccccc21 | inactive | –
18 | NC(=O)c1c(Cl)cccc1Cl | inactive | –
19 | CC1=CC(C)C(C=O)C(C)C1 (stereo not given) (tested in a mixture with another compound) | inactive | –

Row | Structure (SMILES) | outcome | AC50
20 | O=S(=O)(O)C(F)(F)C(F)(F)OC(F)(F)C(F)(F)F | inactive | –
21 | CC(C)Cc1ccc(C(C)C(=O)O)cc1 (stereo not given) | inactive | –
22 | CCC(=O)OCC=Cc1ccccc1 | inactive | –
23 | CC(=O)OC(C)(C)C1CC=C(C)CC1 (stereo not given) | – | 31.6 µM (active)
24 | CC(C)(CO)CO | inactive | –
25 | CCCCOCCOCCO | inactive | –
26 | O=C(O)C(F)(F)OC(F)(F)C(F)(F)OC(F)(F)C(F)(F)C(F)(F)C(F)(F)F | inactive | –
27 | OCC(F)(OC(F)(F)C(F)(OC(F)(F)C(F)(F)C(F)(F)F)C(F)(F)F)C(F)(F)F (stereo not given) | inactive | –
28 | c1ccc(OCCOc2ccccc2)cc1 | inactive | –
29 | CC(C)CCCC(C)(C)O | inactive | –
30 | C=C(C)C(=O)OCCC(F)(F)C(F)(F)C(F)(F)C(F)(F)C(F)(F)C(F)(F)C(F)(F)C(F)(F)F | inactive | –
31 | O=C(O)C(F)(F)C(F)(F)C(F)(F)C(F)(F)C(F)(F)C(F)(F)C(F)(F)C(F)F | inactive | –
32 | Nc1ccc(N)c([N+](=O)[O-])c1 | inactive | –
33 | C[C@]12CC[C@@H]3c4ccc(O)cc4CC[C@H]3[C@@H]1CC[C@@H]2O | inactive | –
34 | C=C(F)C(=O)OC(C(F)(F)F)C(F)(F)F | inactive | –
35 | CC1(C)[C@H](C=C(Cl)Cl)[C@H]1C(=O)OCc1cccc(Oc2ccccc2)c1 | inactive | –
36 | O=C(c1ccc(OCCN2CCCCC2)cc1)c1c(-c2ccc(O)cc2)sc2cc(O)ccc12 | inactive | –
37 | CCCCN(CCO)CCO | inactive | –
38 | c1ccc2c(c1)-c1ccc3ccc4cccc5cc-2c1c3c45 | inactive | –
